Compound activity as filed in PubChem.
The entries come from a sample that favours hits as a whole.
NOMO-1 viab = STK33 inhibitor candidate reducing NOMO-1 cell viability | inhibition, % (test concentration not listed) | NOMO-1 AML viability, CellTiter-Glo luminescence, 72 h | hit rate 7.5% among 37,000 | AID 2330; in the data active = inhibition above about 80%; inconclusive = no clear call, values can overlap the other calls
MITF inhib = inhibitors of MITF | AID 2240 | TRPM1 promoter luciferase, luminescence, 24 h | hit rate 0.28% among 37,000 | inhibition, % (concentration not given with the values); in the data active = inhibition above about 85%; inconclusive = no clear call, values can overlap the other calls; inactive = below about 68%;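 note: human melanocyte line stably carrying TRPM1 promoter luciferase reporter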
ROS inducer = raises reactive oxygen species in U2OS cancer cells | U2OS ROS induction, H2DCF-DA fluorescence | ROS induction (% of piperlongumine), % at 10 µM | hit rate 2% among 46,000; in the data active = ROS induction above about 79%, passing the limit was not always enough; inconclusive = no clear call, values can overlap the other calls
PD-1 reversal = reversal of PD-1 mediated T-cell inhibition | primary human CD4 T cells, PD-L1 beads, CellTiter-Glo 96 h | activation, % (concentration not given with the values) | 29,000 tested, under 10 active | AID 2316; call rule not given here
YB-1 expression = YB-1 expression inhibition. hit rate 0.37% among 30,000. delta delta Cp (YB-1 minus CDIP) (concentration not given with the values). U2OS, qRT-PCR YB-1 vs CDIP delta delta Cp, 16 h; hits give high values; zero = DMSO, each unit about twofold;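 active = delta delta Cp rounded down to an integer at or above 3, about 3 SD of DMSO wells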;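 note: higher means less YB-1 transcript or more CDIP transcript relative to DMSO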
Each line names hits and unclear results; the compound was inactive in the other large screens.

Cc1noc(C)c1S(=O)(=O)Nc1cccc2c1O[C@@H](CN(C)Cc1ccc(C(=O)Nc3ccccc3N)cc1)[C@@H](C)CN([C@@H](C)CO)C2=O	none
C[C@H]1CN([C@@H](C)CO)C(=O)c2cc(NS(=O)(=O)c3cccs3)ccc2O[C@@H]1CN(C)Cc1ccc(Cl)c(Cl)c1	none (no result: PD-1 reversal)
CCOC(=O)C(Cc1ccc(O)cc1)NC(C)=O (configuration not stated)	none (no result: PD-1 reversal)
COc1cc(C[C@@H]2COC(c3ccc(O[C@@H]4O[C@H](CO)[C@@H](O)[C@H](O)[C@H]4O)c(OC)c3)[C@@H]2CO)ccc1O[C@@H]1O[C@H](CO)[C@@H](O)[C@H](O)[C@H]1O (some centres not stated)	none
Cc1cccc(OCC(=O)Nc2cc(-c3nc4cc(Cl)ccc4o3)ccc2C)c1	NOMO-1 viab 103 (no result: YB-1 expression)
COc1c2c(c(O)c3c(=O)c4c(OC)c(O)ccc4oc13)C1CCCC(C)(O2)O1 (configuration not stated)	none
COc1c(-c2coc3cc4c(cc3c2=O)CC(O)C(C)(C)O4)ccc2c1C=CC(C)(C)O2 (configuration not stated)	NOMO-1 viab 102, MITF inhib 99 (no result: PD-1 reversal)
Cc1cc(C(=O)Nc2cccc3c2O[C@@H](CN(C)Cc2ccc(C(=O)Nc4ccccc4N)cc2)[C@H](C)CN([C@H](C)CO)C3=O)n(C)n1	none
COC(=O)c1cccc(NC(=O)CN(c2ccc(Br)c(C)c2)S(C)(=O)=O)c1C	none (no result: YB-1 expression)
C[C@H]1CN([C@@H](C)CO)C(=O)c2cccc(NS(C)(=O)=O)c2O[C@H]1CN(C)CC1CC1	none
Cn1c(CCN(Cc2ccco2)S(=O)(=O)c2ccc(Cl)cc2)n[nH]c1=S	none (no result: NOMO-1 viab, MITF inhib, PD-1 reversal, YB-1 expression)
COc1ccc(NC(=O)CC(=O)CSc2ccccc2)cc1	NOMO-1 viab 112
C[C@@H]1CCCCO[C@H](CN(C)C(=O)Nc2ccc(C(F)(F)F)cc2)[C@@H](C)CN([C@H](C)CO)C(=O)c2cc(NS(=O)(=O)c3cccs3)ccc2O1	none
C[C@@H]1C[C@H]2[C@@H]3CCC4=CC(=O)C=C[C@]4(C)[C@@]3(Cl)[C@@H](O)C[C@]2(C)[C@@]1(OC(=O)c1ccco1)C(=O)CCl	NOMO-1 viab 113.7
C[C@@H]1CN([C@H](C)CO)C(=O)Cc2cc(N(C)C)ccc2O[C@H]1CN(C)Cc1ccc(C(=O)Nc2ccccc2N)cc1	NOMO-1 viab 126.9
C[C@H]1CN([C@@H](C)CO)C(=O)Cc2cc(NC(=O)Nc3ccccc3)ccc2O[C@@H]1CN(C)Cc1ccc(Oc2ccccc2)cc1	none
C[C@@H]1CN([C@H](C)CO)C(=O)Cc2cc(NS(=O)(=O)c3ccc(F)cc3)ccc2O[C@H]1CN(C)Cc1ccc(-c2ccccc2)cc1	NOMO-1 viab 89.5
C[C@H]1CN([C@@H](C)CO)C(=O)Cc2cc(NS(=O)(=O)c3ccc(F)cc3)ccc2O[C@@H]1CN(C)Cc1ccc(Oc2ccccc2)cc1	NOMO-1 viab 95.9
COC(=O)c1cc(NC(=O)CSc2nnc(N)s2)ccc1Cl	NOMO-1 viab 109.8 (no result: YB-1 expression)
CC(C)CCCC(C)(O)c1ccc(C(=O)O)cc1O (configuration not stated)	none
C[C@@H]1CN([C@@H](C)CO)C(=O)c2cccc(NC(=O)CCCCCC(=O)Nc3ccccc3N)c2O[C@@H]1CN(C)Cc1ccc(Oc2ccccc2)cc1	NOMO-1 viab 126, ROS inducer 136
C[C@@H]1CN([C@@H](C)CO)C(=O)c2cccc(NS(=O)(=O)c3ccc(F)cc3)c2O[C@@H]1CN(C)Cc1ccc(-c2ccccc2)cc1	NOMO-1 viab 84
O=c1cc(N2CCOCC2)oc2c(-c3ccccc3)cccc12	NOMO-1 viab 124.8, ROS inducer 84.6
O=S(=O)(c1cccc2cccnc12)N1CCN(Cc2cccc(OCCO)c2)CC1	none (no result: NOMO-1 viab, MITF inhib, PD-1 reversal)
OCCN(CCO)c1nc(-c2ccccc2)nc2sc(-c3ccccc3)cc12	NOMO-1 viab inconclusive, ROS inducer 115.8 (no result: YB-1 expression)
C=C(C)[C@@H]1CC[C@]2(C(=O)O)CC[C@]3(C)[C@H](CCC4[C@@]5(C)CCC(=O)C(C)(C)C5C(O)C[C@]43C)C12 (some centres not stated)	NOMO-1 viab 104.2
O=C1C=CC(O)(/C=C/C(=O)OC[C@H]2O[C@@H](Oc3ccc(O)cc3)[C@H](O)[C@@H](OC(=O)/C=C/C3(O)C=CC(=O)C=C3)[C@@H]2O)C=C1	NOMO-1 viab 87.2, ROS inducer 127.4
CN(C)CCCNc1ncnc2c1sc1nc(N3CCOCC3)c3c(c12)CCC3	NOMO-1 viab 97.8 (no result: YB-1 expression)
Cc1ccc2nc(-c3ccccn3)cc(C(=O)NCc3cnn(C)c3)c2c1	none (no result: ROS inducer, PD-1 reversal, YB-1 expression)
N#C/C(=C\c1ccc(O)c(O)c1)C(=O)Nc1ccccc1	NOMO-1 viab inconclusive
CC(C)(c1ccc(NS(=O)(=O)C(F)(F)F)cc1)c1ccc(C(C)(C)c2cccc(NS(=O)(=O)C(F)(F)F)c2)cc1	none
CN1CCN(CCCn2nnc3c(=O)oc4ccccc4c32)CC1	none (no result: ROS inducer, PD-1 reversal, YB-1 expression)
CCOC(=O)COc1ccc(-c2nc3c([nH]2)c(=O)n(C)c(=O)n3C)cc1OC	NOMO-1 viab 149 (no result: YB-1 expression)
CC1CCCN(S(=O)(=O)c2ccc3[nH]c(=O)cc(C(=O)NC(C)CCc4ccccc4)c3c2)C1 (configuration not stated)	none (no result: NOMO-1 viab, MITF inhib, PD-1 reversal, YB-1 expression)
Cc1ccc2ccc(C(Nc3ccccn3)c3ccc(Cl)cc3)c(O)c2n1 (configuration not stated)	NOMO-1 viab 132 (no result: YB-1 expression)
O=C(C1CCCO1)N1N=C(c2c(-c3ccccc3)c3cc(Cl)ccc3[nH]c2=O)CC1c1ccco1 (configuration not stated)	NOMO-1 viab 93, ROS inducer 178 (no result: YB-1 expression)
CCCC[C@H](O)[C@@H]1CC(OC)=CC(=O)O1	none (no result: NOMO-1 viab, MITF inhib, PD-1 reversal)
O=C(Nc1ccc(S(=O)(=O)NCC2CCCO2)cc1)c1cc(-c2ccccc2)nc2ccccc12 (configuration not stated)	none (no result: YB-1 expression)
C[C@@H]1CN([C@@H](C)CO)C(=O)c2cccc(NC(=O)Nc3ccccc3)c2O[C@@H]1CN(C)Cc1ccc(-c2ccccc2)cc1	NOMO-1 viab 102, ROS inducer 82
COc1ccc(-c2oc3cc(OC)c(OC)c(O)c3c(=O)c2OC)cc1OC	ROS inducer 82
C[C@@H]1CN([C@@H](C)CO)C(=O)Cc2cc(NC(=O)Nc3ccc(C(F)(F)F)cc3)ccc2O[C@@H]1CN(C)C(=O)Nc1ccc(C(F)(F)F)cc1	NOMO-1 viab 114
Cc1cccc(NC(c2ccccc2)c2ccc3ccc(C)nc3c2O)n1 (configuration not stated)	NOMO-1 viab 102 (no result: ROS inducer, PD-1 reversal, YB-1 expression)
C[C@H]1CN([C@@H](C)CO)C(=O)Cc2cc(NC(=O)Nc3cccc4ccccc34)ccc2O[C@@H]1CN(C)Cc1ccc(Cl)c(Cl)c1	NOMO-1 viab 108
